The source of these data is PubChem BioAssay (NCATS).

The structures appear in SMILES notation. Inconclusive results are not listed. Active and inactive are the calls of the source. Calls follow the shape of the dose curve; as a rule, active = well fitted curve in the direction sought with a large enough effect; inconclusive = small, poorly fitted or top-dose-only effect, or another doubt; inactive = no such curve, though single readings can be large; an effect the other way counts as inactive or inconclusive.

Assay [1] can be described thus: Quantitative High-Throughput drug screen in 47 multiple myeloma cell lines against the NCATS MIPE library collection: KMS26_JCRB cell viability assay (AID 1918975). Also: nearly all actives have a fitted effect of over 45% in size. To be noted: KMS26 myeloma cells viability, CellTiter-Glo ATP, 48 h; series mostly up to 45.8 µM. In a few lines:
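We plated 500 myeloma cells per well, pinned in MIPE 4.0 compounds, and incubated for 48 hours at 37C. ATP was then quantified with CellTiter-Glo, with DMSO and media-only wells defining 100% and 0%.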

Assay [2] in a line: Quantitative High-Throughput drug screen in 47 multiple myeloma cell lines against the NCATS MIPE library collection: MMM1_PLB cell viability assay (AID 1918976). Also: nearly all actives have a fitted effect of over 35% in size. As to conditions: MMM1 myeloma cells viability, CellTiter-Glo, 48 h; series mostly up to 45.8 µM. In a few lines: (§1)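 500 cells/well per myeloma line exposed to pinned MIPE 4.0 compounds for 48 h at 37 °C, 5% CO2. Viability read as ATP by CellTiter-Glo luminescence, normalised to DMSO-only (100%) and media-only (0%) wells.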

Assay [3] in a line: Quantitative High-Throughput drug screen in 47 multiple myeloma cell lines against the NCATS MIPE library collection: MOLP8_DSMZ cell viability assay (AID 1918977). Also: nearly all actives have a fitted effect of over 45% in size. As to conditions: MOLP8 myeloma viability, CellTiter-Glo ATP luminescence, 48 h; series mostly up to 45.8 µM. In a few lines:
as §1

The nature of assay [4]: Quantitative High-Throughput drug screen in 47 multiple myeloma cell lines against the NCATS MIPE library collection: NCIH929_DSMZ cell viability assay (AID 1918978). Also: nearly all actives have a fitted effect of over 35% in size. As to conditions: NCI-H929 myeloma viability, CellTiter-Glo ATP, 48 h; series mostly up to 45.8 µM. In a few lines:
as §1

Assay [5] is described as follows: Quantitative High-Throughput drug screen in 47 multiple myeloma cell lines against the NCATS MIPE library collection: OCIMY1_PLB cell viability assay (AID 1918979). Also: nearly all actives have a fitted effect of over 35% in size. As to conditions: OCI-MY1 myeloma viability, CellTiter-Glo ATP, 48 h; series mostly up to 45.8 µM. In a few lines: as §1
Assay [6] can be described thus: Quantitative High-Throughput drug screen in 47 multiple myeloma cell lines against the NCATS MIPE library collection: MM1S_ATCC cell viability assay (AID 1918980). Also: nearly all actives have a fitted effect of over 45% in size. To be noted: MM1S myeloma viability, CellTiter-Glo ATP luminescence, 48 h; series mostly up to 45.8 µM. In a few lines: as §1
Assay [7] is described as follows: Quantitative High-Throughput drug screen in 47 multiple myeloma cell lines against the NCATS MIPE library collection: MM1R_ATCC cell viability assay (AID 1918981). Also: nearly all actives have a fitted effect of over 35% in size. To be noted: MM1R multiple myeloma cells, CellTiter-Glo viability, 48 h; series mostly up to 45.8 µM. In a few lines:
as §1

Assay [8] is described as follows: Quantitative High-Throughput drug screen in 47 multiple myeloma cell lines against the NCATS MIPE library collection: LP1_DSMZ cell viability assay (AID 1918982). Also: nearly all actives have a fitted effect of over 35% in size. As to conditions: LP1 myeloma viability, CellTiter-Glo ATP luminescence, 48 h; series mostly up to 45.8 µM. In a few lines: as §1
A short description of assay [9]: Quantitative High-Throughput drug screen in 47 multiple myeloma cell lines against the NCATS MIPE library collection: KMS28PE_JCRB cell viability assay (AID 1918983). Also: nearly all actives have a fitted effect of over 35% in size. To be noted: KMS28PE multiple myeloma viability, CellTiter-Glo ATP, 48 h; series mostly up to 45.8 µM. In a few lines:
as §1

Assay [10] in a line: Quantitative High-Throughput drug screen in 47 multiple myeloma cell lines against the NCATS MIPE library collection: L363_DSMZ cell viability assay (AID 1918984). Also: nearly all actives have a fitted effect of over 40% in size. To be noted: L363 myeloma viability, CellTiter-Glo ATP luminescence, 48 h; series mostly up to 45.8 µM. In a few lines: as §1
Potency is read from the fitted curve at half-maximal effect.

Take `CC[C@@H]1C(=O)N(C)c2cnc(Nc3ccc(C(=O)NC4CCN(C)CC4)cc3OC)nc2N1C1CCCC1`: the Potency in assay [1] is 3720 nM (active); in [2], 13200 nM (active); in assay [3], 4690 nM (active); in assay [4], 2350 nM (active); in assay [5] it was 469 nM (active); in assay [6] it was 4180 nM (active). For the same molecule, the Potency is 1180 nM (active) in assay [7], 166 nM (active) in assay [8] and 74.3 nM (active) in assay [9].

For the molecule `Nc1cc(C(F)(F)F)c(-c2cc(N3CCOCC3)nc(N3CCOCC3)n2)cn1`, the Potency is 2090 nM (active) in assay [1]; 526 nM (active) in assay [2]; 1050 nM (active) in assay [3]; 209 nM (active) in assay [4]; 469 nM (active) in assay [5]; 235 nM (active) in assay [6]. In addition, the Potency is 1180 nM (active) in assay [7], 935 nM (active) in assay [9] and 209 nM (active) in assay [10].

Consider `CC(C)c1cc(C(=O)N2Cc3ccc(CN4CCN(C)CC4)cc3C2)c(O)cc1O`, for which the Potency in assay [1] is 235 nM (active); in assay [2] it was 418 nM (active); in assay [3] it was 148 nM (active); in assay [4] it was 166 nM (active); in [5] it was 418 nM (active); in [6], 332 nM (active). Moreover, the Potency in [7] is 418 nM (active); in assay [9] it was 332 nM (active); in assay [10], 59 nM (active).

Take `CCN(CC)CCNC(=O)c1ccc2nc(-c3ccccc3)c(-c3ccc(CN4CCC(n5c(=O)[nH]c6ccccc65)CC4)cc3)nc2c1`: the Potency in assay [1] is 14800 nM (active); in assay [2], 26400 nM (active); in assay [3], 16600 nM (active); in [4], 743 nM (active); in assay [5] it was 20900 nM (active); in [6] it was 8330 nM (active). For the same molecule, the Potency in assay [7] was 20900 nM (active); in assay [8] it was 18700 nM (active); in [9], 23500 nM (active); in [10] it was 418 nM (active).

Consider `C=CC(=O)Nc1cc2c(Nc3ccc(F)c(Cl)c3)ncnc2cc1C#CC(C)(C)N1CCN(C)CC1`, for which the Potency in assay [1] is 1660 nM (active); in assay [2] it was 5260 nM (active); in assay [3] it was 1050 nM (active); in [4], 833 nM (active); in [5], 4690 nM (active); in [6], 2090 nM (active). For the same molecule, the Potency in [7] was 1320 nM (active); in assay [9] it was 833 nM (active); in [10], 1480 nM (active).

Turning to `COc1cc(=C2C=c3ccccc3=N2)[nH]c1=Cc1[nH]c(C)cc1C`, the Potency in assay [1] was 2350 nM (active); in assay [2], 2090 nM (active); in assay [3] it was 469 nM (active); in [4] it was 5260 nM (active); in assay [5] it was 3720 nM (active); in assay [6], 4180 nM (active). The Potency is 1050 nM (active) in [7], 743 nM (active) in [8] and 1660 nM (active) in assay [9].

In the case of `Cc1ccc(NC(=O)C2(c3ccc4c(c3)OC(F)(F)O4)CC2)nc1-c1cccc(C(=O)O)c1`, the Potency was 59 nM (active) in assay [1]; 52.6 nM (active) in assay [2]; 20.9 nM (active) in assay [3]; 235 nM (active) in [4]; 187 nM (active) in [5]; 52.6 nM (active) in assay [6]. Moreover, the Potency was 59 nM (active) in assay [7], 66.2 nM (active) in [8], 41.8 nM (active) in assay [9] and 29.6 nM (active) in [10].

In the case of `CCOc1cc2ncc(C#N)c(Nc3ccc(F)c(Cl)c3)c2cc1NC(=O)C=CCN(C)C`, the Potency in assay [1] was 20900 nM (active); in assay [2], 18700 nM (active); in assay [3] it was 20900 nM (active); in assay [4], 5900 nM (active); in assay [5] it was 18700 nM (active); in assay [6] it was 296 nM (active). Moreover, the results for the Potency in [7], in assay [8] and in [9] were 4180 nM (active), 10500 nM (active) and 14800 nM (active), respectively.

Take `CN(C)CC=CC(=O)Nc1cc2c(Nc3ccc(F)c(Cl)c3)ncnc2cc1O[C@H]1CCOC1`: the Potency in assay [1] was 6620 nM (active); in assay [2] it was 20900 nM (active); in [3] it was 18700 nM (active); in assay [4], 5260 nM (active); in assay [5] it was 16600 nM (active); in assay [6] it was 5900 nM (active). Further, the figures for the Potency in assay [7], in assay [9] and in [10] were 13200 nM (active), 18700 nM (active) and 1320 nM (active), respectively.

As to `COC(=O)c1ccc2c(C(=Nc3ccc(N(C)C(=O)CN4CCN(C)CC4)cc3)c3ccccc3)c(O)[nH]c2c1`, the Potency in assay [1] is 2640 nM (active); in assay [2], 7430 nM (active); in assay [3], 9350 nM (active); in assay [4], 5900 nM (active); in assay [5] it was 10500 nM (active); in assay [6] it was 1180 nM (active). In addition, the Potency in assay [7] is 14800 nM (active); in assay [9], 7430 nM (active).

Consider `CC1(C)CC(=O)c2c(C(F)(F)F)nn(-c3ccc(C(N)=O)c(NC4CCC(OC(=O)CN)CC4)c3)c2C1` (configuration not stated), for which the Potency in [1] was 187 nM (active); in [2], 418 nM (active); in assay [3], 148 nM (active); in assay [4], 148 nM (active); in assay [5], 469 nM (active); in assay [6], 209 nM (active). For the same molecule, the Potency in assay [7] was 209 nM (active); in assay [9], 235 nM (active); in assay [10] it was 83.3 nM (active).

Take `CCCCCN(CCC12CC3CC(CC(C3)C1)C2)C(=O)NCCCc1ccncc1`: the Potency is 20900 nM (active) in assay [1]; 20900 nM (active) in assay [2]; 20900 nM (active) in assay [3]; 18700 nM (active) in assay [4]; 18700 nM (active) in [6]; 23500 nM (active) in assay [7]. The Potency in assay [9] is 20900 nM (active). Further, the Potency result in assay [5] is “inactive”.

In the case of `C=CC(=O)Nc1cc2c(Nc3ccc(F)c(Cl)c3)ncnc2cc1OCCCN1CCOCC1`, the Potency in [1] is 5260 nM (active); in assay [2], 18700 nM (active); in assay [3], 8330 nM (active); in [4], 2640 nM (active); in assay [5] it was 23500 nM (active); in [6], 18700 nM (active). For the same molecule, the Potency is 8330 nM (active) in assay [7], 16600 nM (active) in [8] and 18700 nM (active) in assay [9].

With `CNC(=O)c1nn(C)c2c1C(C)(C)Cc1cnc(Nc3ccc(N4CCN(C)CC4)cc3)nc1-2`, the Potency in [1] is 13200 nM (active); in assay [2] it was 11800 nM (active); in assay [3], 1870 nM (active); in assay [4] it was 2640 nM (active); in [5] it was 5260 nM (active); in assay [6], 1660 nM (active). Further, the Potency was 3320 nM (active) in assay [7], 5900 nM (active) in assay [8], 4180 nM (active) in assay [9] and 662 nM (active) in [10].
